# Source: the supplement of paper PMC4466140
# Tests used:
# Experiment in all cases: SPOT peptide array binding signal intensity (averaged, normalized) (arbitrary units (background-subtracted, floor 0; scale differs between SH3 domains)); higher = stronger binding of the SH3 domain to the peptide
# AgAbp1 = molecular target: AgAbp1
# Summary of the method: (§1)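 E. coli BL21(DE3) was used to express GST-fused SH3 domains from four yeast species, which were then purified on glutathione Sepharose. These were incubated at 10 μg/ml in TBS-based blocking buffer overnight at 4°C on cellulose membranes carrying synthetic 15-mer peptides, in which cysteines were replaced by serines. Binding signal is the replicate average of normalized, background-subtracted spot intensity, in arbitrary units that differ between domains.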
# AgBbc1 = molecular target: AgBbc1
# Summary of the method: as §1
# AgBem1-D1 = molecular target: AgBem1-D1
# Summary of the method: as §1
# AgBzz1-D1 = molecular target: AgBzz1-D1
# Summary of the method: as §1
# AgBzz1-D2 = molecular target: AgBzz1-D2
# Summary of the method: as §1
# AgCyk3 = molecular target: AgCyk3
# Summary of the method: as §1
# AgFus1 = molecular target: AgFus1
# Summary of the method: as §1
# AgHof1 = molecular target: AgHof1
# Summary of the method: as §1
# AgHse1 = molecular target: AgHse1
# Summary of the method: as §1
# AgLsb1 = molecular target: AgLsb1
# Summary of the method: as §1
# AgLsb4 = molecular target: AgLsb4
# Summary of the method: as §1
# AgMyo5 = molecular target: AgMyo5
# Summary of the method: as §1
# AgNbp2 = molecular target: AgNbp2
# Summary of the method: as §1
# AgRvs167 = molecular target: AgRvs167
# Summary of the method: as §1
# AgSho1 = molecular target: AgSho1
# Summary of the method: as §1
# AgSla1-D1-D2 = molecular target: AgSla1-D1-D2
# Summary of the method: as §1
# AgSla1-D3 = molecular target: AgSla1-D3
# Summary of the method: as §1
# CaAbp1-D1 = molecular target: CaAbp1-D1
# Summary of the method: as §1
# CaAbp1-D2 = molecular target: CaAbp1-D2
# Summary of the method: as §1
# CaBbc1 = molecular target: CaBbc1
# Summary of the method: as §1
# CaBem1-D1 = molecular target: CaBem1-D1
# Summary of the method: as §1
# CaBzz1-D1 = molecular target: CaBzz1-D1
# Summary of the method: as §1
# CaBzz1-D2 = molecular target: CaBzz1-D2
# Summary of the method: as §1
# CaCyk3 = molecular target: CaCyk3
# Summary of the method: as §1
# CaFus1 = molecular target: CaFus1
# Summary of the method: as §1
# CaHof1 = molecular target: CaHof1
# Summary of the method: as §1
# CaHse1 = molecular target: CaHse1
# Summary of the method: as §1
# CaLsb1 = molecular target: CaLsb1
# Summary of the method: as §1
# CaLsb4 = molecular target: CaLsb4
# Summary of the method: as §1
# CaMyo5 = molecular target: CaMyo5
# Summary of the method: as §1
# CaNbp2 = molecular target: CaNbp2
# Summary of the method: as §1
# CaRvs167 = molecular target: CaRvs167
# Summary of the method: as §1
# CaRvs167-3 = molecular target: CaRvs167-3
# Summary of the method: as §1
# CaSho1 = molecular target: CaSho1
# Summary of the method: as §1
# CaSla1-D1-D2 = molecular target: CaSla1-D1-D2
# Summary of the method: as §1
# CaSla1-D3 = molecular target: CaSla1-D3
# Summary of the method: as §1
# ScAbp1 = molecular target: ScAbp1
# Summary of the method: as §1
# ScBbc1 = molecular target: ScBbc1
# Summary of the method: as §1
# ScBem1-D1 = molecular target: ScBem1-D1
# Summary of the method: as §1
# ScBzz1-D1 = molecular target: ScBzz1-D1
# Summary of the method: as §1
# ScBzz1-D2 = molecular target: ScBzz1-D2
# Summary of the method: as §1
# ScCyk3 = molecular target: ScCyk3
# Summary of the method: as §1
# ScFus1 = molecular target: ScFus1
# Summary of the method: as §1
# ScHof1 = molecular target: ScHof1
# Summary of the method: as §1
# ScHse1 = molecular target: ScHse1
# Summary of the method: as §1
# ScLsb1 = molecular target: ScLsb1
# Summary of the method: as §1
# ScLsb2 = molecular target: ScLsb2
# Summary of the method: as §1
# ScLsb3 = molecular target: ScLsb3
# Summary of the method: as §1
# ScLsb4 = molecular target: ScLsb4
# Summary of the method: as §1
# ScMyo3 = molecular target: ScMyo3
# Summary of the method: as §1
# ScMyo5 = molecular target: ScMyo5
# Summary of the method: as §1
# ScNbp2 = molecular target: ScNbp2
# Summary of the method: as §1
# ScPex13 = molecular target: ScPex13
# Summary of the method: as §1
# ScRvs167 = molecular target: ScRvs167
# Summary of the method: as §1
# ScSho1 = molecular target: ScSho1
# Summary of the method: as §1
# ScSla1-D1-D2 = molecular target: ScSla1-D1-D2
# Summary of the method: as §1
# ScSla1-D3 = molecular target: ScSla1-D3
# Summary of the method: as §1
# SpAbp1-D1 = molecular target: SpAbp1-D1
# Summary of the method: as §1
# SpBbc1 = molecular target: SpBbc1
# Summary of the method: as §1
# SpBzz1-D1 = molecular target: SpBzz1-D1
# Summary of the method: as §1
# SpBzz1-D2 = molecular target: SpBzz1-D2
# Summary of the method: as §1
# SpCyk3 = molecular target: SpCyk3
# Summary of the method: as §1
# SpHof1 = molecular target: SpHof1
# Summary of the method: as §1
# SpHof1-2 = molecular target: SpHof1-2
# Summary of the method: as §1
# SpHof1-3 = molecular target: SpHof1-3
# Summary of the method: as §1
# SpHse1 = molecular target: SpHse1
# Summary of the method: as §1
# SpLsb1 = molecular target: SpLsb1
# Summary of the method: as §1
# SpLsb4 = molecular target: SpLsb4
# Summary of the method: as §1
# SpMyo1 = molecular target: SpMyo1
# Summary of the method: as §1
# SpNbp2 = molecular target: SpNbp2
# Summary of the method: as §1
# SpPex13 = molecular target: SpPex13
# Summary of the method: as §1
# SpRvs167 = molecular target: SpRvs167
# Summary of the method: as §1
# SpSla1-D1-D2 = molecular target: SpSla1-D1-D2
# Summary of the method: as §1
# SpSla1-D3 = molecular target: SpSla1-D3
# Summary of the method: as §1
binder,measurement,setting,value
KDKSRPPRPPPKPLH,SPOT peptide array binding signal intensity,AgAbp1,917
same,SPOT peptide array binding signal intensity,AgBbc1,282
same,SPOT peptide array binding signal intensity,AgBem1-D1,30
same,SPOT peptide array binding signal intensity,AgBzz1-D1,257
same,SPOT peptide array binding signal intensity,AgBzz1-D2,119
same,SPOT peptide array binding signal intensity,AgCyk3,≤ 0
same,SPOT peptide array binding signal intensity,AgFus1,≤ 0
same,SPOT peptide array binding signal intensity,AgHof1,55.8
same,SPOT peptide array binding signal intensity,AgHse1,27
same,SPOT peptide array binding signal intensity,AgLsb1,7.5
same,SPOT peptide array binding signal intensity,AgLsb4,11.5
same,SPOT peptide array binding signal intensity,AgMyo5,≤ 0
same,SPOT peptide array binding signal intensity,AgNbp2,138
same,SPOT peptide array binding signal intensity,AgRvs167,1.33
same,SPOT peptide array binding signal intensity,AgSho1,71.5
same,SPOT peptide array binding signal intensity,AgSla1-D1-D2,≤ 0
same,SPOT peptide array binding signal intensity,AgSla1-D3,7.5
same,SPOT peptide array binding signal intensity,CaAbp1-D1,298
same,SPOT peptide array binding signal intensity,CaAbp1-D2,780
same,SPOT peptide array binding signal intensity,CaBbc1,240
same,SPOT peptide array binding signal intensity,CaBem1-D1,382
same,SPOT peptide array binding signal intensity,CaBzz1-D1,3930
same,SPOT peptide array binding signal intensity,CaBzz1-D2,748
same,SPOT peptide array binding signal intensity,CaCyk3,23.5
same,SPOT peptide array binding signal intensity,CaFus1,≤ 0
same,SPOT peptide array binding signal intensity,CaHof1,≤ 0
same,SPOT peptide array binding signal intensity,CaHse1,67
same,SPOT peptide array binding signal intensity,CaLsb1,0.5
same,SPOT peptide array binding signal intensity,CaLsb4,158
same,SPOT peptide array binding signal intensity,CaMyo5,≤ 0
same,SPOT peptide array binding signal intensity,CaNbp2,88.5
same,SPOT peptide array binding signal intensity,CaRvs167,8.67
same,SPOT peptide array binding signal intensity,CaRvs167-3,0.5
same,SPOT peptide array binding signal intensity,CaSho1,≤ 0
same,SPOT peptide array binding signal intensity,CaSla1-D1-D2,602
same,SPOT peptide array binding signal intensity,CaSla1-D3,21.5
same,SPOT peptide array binding signal intensity,ScAbp1,670
same,SPOT peptide array binding signal intensity,ScBbc1,8.5
same,SPOT peptide array binding signal intensity,ScBem1-D1,≤ 0
same,SPOT peptide array binding signal intensity,ScBzz1-D1,123
same,SPOT peptide array binding signal intensity,ScBzz1-D2,≤ 0
same,SPOT peptide array binding signal intensity,ScCyk3,≤ 0
same,SPOT peptide array binding signal intensity,ScFus1,≤ 0
same,SPOT peptide array binding signal intensity,ScHof1,≤ 0
same,SPOT peptide array binding signal intensity,ScHse1,24
same,SPOT peptide array binding signal intensity,ScLsb1,121
same,SPOT peptide array binding signal intensity,ScLsb2,1
same,SPOT peptide array binding signal intensity,ScLsb3,1930
same,SPOT peptide array binding signal intensity,ScLsb4,15.5
same,SPOT peptide array binding signal intensity,ScMyo3,29.5
same,SPOT peptide array binding signal intensity,ScMyo5,49.5
same,SPOT peptide array binding signal intensity,ScNbp2,305
same,SPOT peptide array binding signal intensity,ScPex13,103
same,SPOT peptide array binding signal intensity,ScRvs167,45
same,SPOT peptide array binding signal intensity,ScSho1,171
same,SPOT peptide array binding signal intensity,ScSla1-D1-D2,266
same,SPOT peptide array binding signal intensity,ScSla1-D3,11.5
same,SPOT peptide array binding signal intensity,SpAbp1-D1,528
same,SPOT peptide array binding signal intensity,SpBbc1,≤ 0
same,SPOT peptide array binding signal intensity,SpBzz1-D1,366
same,SPOT peptide array binding signal intensity,SpBzz1-D2,16.8
same,SPOT peptide array binding signal intensity,SpCyk3,1
same,SPOT peptide array binding signal intensity,SpHof1,≤ 0
same,SPOT peptide array binding signal intensity,SpHof1-2,≤ 0
same,SPOT peptide array binding signal intensity,SpHof1-3,75.5
same,SPOT peptide array binding signal intensity,SpHse1,21.5
same,SPOT peptide array binding signal intensity,SpLsb1,484
same,SPOT peptide array binding signal intensity,SpLsb4,670
same,SPOT peptide array binding signal intensity,SpMyo1,277
same,SPOT peptide array binding signal intensity,SpNbp2,13.5
same,SPOT peptide array binding signal intensity,SpPex13,≤ 0
same,SPOT peptide array binding signal intensity,SpRvs167,129
same,SPOT peptide array binding signal intensity,SpSla1-D1-D2,≤ 0
same,SPOT peptide array binding signal intensity,SpSla1-D3,3
SPLGAPPPPPHKDHL,SPOT peptide array binding signal intensity,CaNbp2,≤ 0
same,SPOT peptide array binding signal intensity,CaRvs167,3
same,SPOT peptide array binding signal intensity,CaRvs167-3,≤ 0
same,SPOT peptide array binding signal intensity,CaSho1,≤ 0
same,SPOT peptide array binding signal intensity,CaSla1-D1-D2,≤ 0
same,SPOT peptide array binding signal intensity,CaSla1-D3,≤ 0
same,SPOT peptide array binding signal intensity,ScAbp1,≤ 0
same,SPOT peptide array binding signal intensity,ScBbc1,≤ 0
same,SPOT peptide array binding signal intensity,ScBem1-D1,≤ 0
same,SPOT peptide array binding signal intensity,ScBzz1-D1,11
same,SPOT peptide array binding signal intensity,ScBzz1-D2,≤ 0
same,SPOT peptide array binding signal intensity,ScCyk3,≤ 0
same,SPOT peptide array binding signal intensity,ScFus1,≤ 0
same,SPOT peptide array binding signal intensity,ScHof1,1.5
same,SPOT peptide array binding signal intensity,ScHse1,≤ 0
same,SPOT peptide array binding signal intensity,ScLsb1,≤ 0
same,SPOT peptide array binding signal intensity,ScLsb2,≤ 0
same,SPOT peptide array binding signal intensity,ScLsb3,≤ 0
same,SPOT peptide array binding signal intensity,ScLsb4,≤ 0
same,SPOT peptide array binding signal intensity,ScMyo3,931
same,SPOT peptide array binding signal intensity,ScMyo5,670
same,SPOT peptide array binding signal intensity,ScNbp2,≤ 0
same,SPOT peptide array binding signal intensity,ScPex13,≤ 0
same,SPOT peptide array binding signal intensity,ScRvs167,1
same,SPOT peptide array binding signal intensity,ScSho1,≤ 0
same,SPOT peptide array binding signal intensity,ScSla1-D1-D2,≤ 0
same,SPOT peptide array binding signal intensity,ScSla1-D3,≤ 0
same,SPOT peptide array binding signal intensity,SpAbp1-D1,≤ 0
same,SPOT peptide array binding signal intensity,SpBbc1,≤ 0
same,SPOT peptide array binding signal intensity,SpBzz1-D1,176
same,SPOT peptide array binding signal intensity,SpBzz1-D2,≤ 0
same,SPOT peptide array binding signal intensity,SpCyk3,≤ 0
same,SPOT peptide array binding signal intensity,SpHof1,≤ 0
same,SPOT peptide array binding signal intensity,SpHof1-2,1
same,SPOT peptide array binding signal intensity,SpHof1-3,≤ 0
same,SPOT peptide array binding signal intensity,SpHse1,≤ 0
same,SPOT peptide array binding signal intensity,SpLsb1,≤ 0
same,SPOT peptide array binding signal intensity,SpLsb4,≤ 0
same,SPOT peptide array binding signal intensity,SpMyo1,1260
same,SPOT peptide array binding signal intensity,SpNbp2,≤ 0
same,SPOT peptide array binding signal intensity,SpPex13,2
same,SPOT peptide array binding signal intensity,SpRvs167,0.167
same,SPOT peptide array binding signal intensity,SpSla1-D1-D2,1
same,SPOT peptide array binding signal intensity,SpSla1-D3,≤ 0
